What was measured:
U-2932 [1] = assay: growth inhibition by drug alone (1 - RLU/untreated control) (fraction); higher = stronger inhibition; settings: 177Lu-lilotomab satetraxetan 0 ug/ml
In short: (§1)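 Plates pre-printed with the Selleck Cambridge Cancer Compound library at 10/100 nM (RIVA) or 10/1,000 nM (U-2932) received 3,000 cells/well. These cells had been washed after 18 h untreated or with a radiolabelled anti-CD37 antibody conjugate (~600 MBq/mg; 0.5 µg/ml RIVA, 1 µg/ml U-2932). Growth inhibition was obtained from RealTime-Glo luminescence in relation to untreated no-drug wells. Each daily read from day 3, taken after 1 h at 37°C, was converted as 1 − RLU/mean of 48 such wells per plate.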

RIVA [2] = assay: as above; settings: 177Lu-lilotomab satetraxetan 0 ug/ml
In short: as §1

U-2932 [3] = assay: growth inhibition by drug plus 177Lu-lilotomab satetraxetan (1 - RLU/untreated control) (fraction); higher = stronger inhibition; settings: 177Lu-lilotomab satetraxetan 1 ug/ml
In short: as §1

RIVA [4] = assay: as above; settings: 177Lu-lilotomab satetraxetan 0.5 ug/ml
In short: as §1

Row | Structure (SMILES) | growth inhibition by drug alone (U-2932 [1]; 10 nM, time (day): 3) | growth inhibition by drug alone (U-2932 [1]; 10 nM, time (day): 4) | growth inhibition by drug alone (U-2932 [1]; 10 nM, time (day): 5) | growth inhibition by drug alone (U-2932 [1]; 10 nM, time (day): 6) | growth inhibition by drug alone (U-2932 [1]; 1000 nM, time (day): 3) | growth inhibition by drug alone (U-2932 [1]; 1000 nM, time (day): 4) | growth inhibition by drug alone (U-2932 [1]; 1000 nM, time (day): 5) | growth inhibition by drug alone (U-2932 [1]; 1000 nM, time (day): 6) | growth inhibition by drug alone (RIVA [2]; 10 nM, time (day): 3) | growth inhibition by drug alone (RIVA [2]; 10 nM, time (day): 4) | growth inhibition by drug alone (RIVA [2]; 10 nM, time (day): 5) | growth inhibition by drug alone (RIVA [2]; 10 nM, time (day): 6) | growth inhibition by drug alone (RIVA [2]; 100 nM, time (day): 3) | growth inhibition by drug alone (RIVA [2]; 100 nM, time (day): 4) | growth inhibition by drug alone (RIVA [2]; 100 nM, time (day): 5) | growth inhibition by drug alone (RIVA [2]; 100 nM, time (day): 6) | growth inhibition by drug plus 177Lu-lilotomab satetraxetan (U-2932 [3]; 10 nM, time (day): 3) | growth inhibition by drug plus 177Lu-lilotomab satetraxetan (U-2932 [3]; 10 nM, time (day): 4) | growth inhibition by drug plus 177Lu-lilotomab satetraxetan (U-2932 [3]; 10 nM, time (day): 5) | growth inhibition by drug plus 177Lu-lilotomab satetraxetan (U-2932 [3]; 10 nM, time (day): 6) | growth inhibition by drug plus 177Lu-lilotomab satetraxetan (U-2932 [3]; 1000 nM, time (day): 3) | growth inhibition by drug plus 177Lu-lilotomab satetraxetan (U-2932 [3]; 1000 nM, time (day): 4) | growth inhibition by drug plus 177Lu-lilotomab satetraxetan (U-2932 [3]; 1000 nM, time (day): 5) | growth inhibition by drug plus 177Lu-lilotomab satetraxetan (U-2932 [3]; 1000 nM, time (day): 6) | growth inhibition by drug plus 177Lu-lilotomab satetraxetan (RIVA [4]; 10 nM, time (day): 3) | growth inhibition by drug plus 177Lu-lilotomab satetraxetan (RIVA [4]; 10 nM, time (day): 4) | growth inhibition by drug plus 177Lu-lilotomab satetraxetan (RIVA [4]; 10 nM, time (day): 5) | growth inhibition by drug plus 177Lu-lilotomab satetraxetan (RIVA [4]; 10 nM, time (day): 6) | growth inhibition by drug plus 177Lu-lilotomab satetraxetan (RIVA [4]; 100 nM, time (day): 3) | growth inhibition by drug plus 177Lu-lilotomab satetraxetan (RIVA [4]; 100 nM, time (day): 4) | growth inhibition by drug plus 177Lu-lilotomab satetraxetan (RIVA [4]; 100 nM, time (day): 5) | growth inhibition by drug plus 177Lu-lilotomab satetraxetan (RIVA [4]; 100 nM, time (day): 6)
1 | O=C(O)C(Cc1c[nH]c2ccccc12)N1C(=O)c2ccccc2C1=O (stereo not given) | 0.0147 | 0.0153 | -0.0484 | -0.236 | -0.0782 | -0.0484 | -0.0679 | -0.115 | -0.0918 | -0.166 | -0.249 | -0.485 | -0.231 | -0.283 | -0.253 | -0.339 | -0.0896 | -0.0477 | -0.032 | 0.0338 | -0.157 | -0.0639 | -0.0646 | -0.0481 | 0.311 | 0.457 | 0.475 | 0.497 | 0.275 | 0.394 | 0.397 | 0.381
2 | C[C@@H](N)[C@H]1CC[C@H](C(=O)Nc2ccncc2)CC1 | -0.00242 | -0.0313 | -0.0598 | -0.119 | -0.0269 | -0.0273 | -0.115 | -0.0522 | -0.062 | -0.109 | -0.134 | -0.231 | -0.413 | -0.366 | -0.399 | -0.522 | -0.0365 | 0.0334 | 0.0633 | 0.082 | -0.014 | 0.0434 | 0.0766 | 0.194 | – | – | – | – | – | – | – | –
3 | Nc1[nH]nc2nnc(-c3c(-c4ccccc4)nn4ccccc34)cc12 | 0.0936 | 0.109 | 0.0192 | -0.0741 | 0.0442 | 0.0356 | -0.0414 | -0.0395 | 0.0237 | 0.104 | 0.0531 | -0.13 | -0.0641 | 0.0167 | 0.00135 | -0.0876 | 0.135 | 0.17 | 0.238 | 0.275 | 0.0922 | 0.143 | 0.19 | 0.259 | 0.592 | 0.635 | 0.657 | 0.652 | 0.357 | 0.48 | 0.493 | 0.495
4 | CN1CCN(c2ccc3nc(-c4c(N)c5c(F)cccc5[nH]c4=O)[nH]c3c2)CC1 [Dovitinib (TKI-258)] | 0.12 | 0.0504 | -0.004 | -0.0165 | 0.0669 | -0.0112 | -0.0673 | -0.128 | 0.0921 | 0.0422 | -0.0205 | -0.168 | -0.156 | -0.0867 | -0.188 | -0.316 | 0.0639 | 0.0792 | 0.118 | 0.243 | 0.0496 | 0.031 | 0.0265 | 0.126 | 0.421 | 0.501 | 0.522 | 0.53 | 0.358 | 0.399 | 0.413 | 0.411
